Consider 121 compounds from PubChem BioAssay AID492952 (Southern Research Specialized Biocontainment Screening …, 2010).

Screen size: about 2,300 compounds; about 1,500 (65%) were called active. No rule for the calls is given here. So high a share suggests a set chosen from earlier hits. The list shows a part of the results. Results with a measured potency or affinity are listed apart.

The nature of this assay: replicating M. tuberculosis growth inhibition, dose response, non-replicating M. tuberculosis project, H37Rv (AID 492952).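 Also: Mycobacterium tuberculosis grown in culture; growth inhibition read after a week of incubation.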 The following applies: series mostly up to 50 µM.
Turning to `CC(C)N1CCc2c(sc(NC(=O)CCS(=O)(=O)c3ccccc3)c2C#N)C1`, the call was inactive. Turning to `CSC1=NSC2=NC(=O)/C(=C\c3cccs3)C(=N)N12`, the result was inactive. Next, `N=C1/C(=C\c2coc3ccccc3c2=O)C(=O)N=C2SC=CN12`: “inactive”. Take `O=C(CCSc1ccc(Cl)cc1)Nc1cccnc1`: the compound was called inactive. `c1cncc(-c2noc(CC3CCCCC3)n2)c1`: the compound was called inactive. With `COc1ccc(C(=O)CC(=O)C(=O)NCCc2cccc(C)c2)cc1`, the call was inactive.

For the compound `CC[n+]1c(/C=C(\C)Nc2ccccc2)sc2ccccc21`, the outcome was inactive. Consider `Cc1nnc(C)n1/N=C/c1cc(Br)cc(Br)c1O`, for which the outcome was inactive. `COc1cc(C2C3=C(CC(C)(C)CC3=O)OC(N)=C2[N+](=O)[O-])ccc1O` (stereo unspecified): the result was inactive. Regarding `CCOC(=O)CC(NS(=O)(=O)Cc1ccccc1)c1ccc(C)cc1` (stereo unspecified), the result was inactive. Next, `COc1ccc(NC(=O)c2nc3ccccc3s2)cc1`: “inactive”; `COc1cccc(NC(=O)c2ccc(C(=O)c3ccccc3)o2)c1`: “inactive”; `CCOc1ccc(NC(=O)c2nnn(CC(=O)Nc3ccccc3OC)c2N)cc1`: “inactive”.

For `O=S(=O)(c1ccc(OCC2CO2)cc1)c1ccc(OCC2CO2)cc1` (stereo unspecified), the compound was classed as inactive. As to `COC(=O)COc1ccc(S(=O)(=O)N2CCN(c3ccccc3F)CC2)cc1`, the compound was called inactive. For `Cc1ccc(CC(=O)N2CCN(c3ccc([N+](=O)[O-])cc3)CC2)cc1`, the compound was called inactive. For the compound `O=C(c1cccs1)N1CCN(c2ccc(Cl)cc2)CC1`, the compound was called inactive.

Take `O=C(Nc1ccc(N2CCN(C(=O)c3ccco3)CC2)c(Cl)c1)c1cccs1`: the call was inactive. Turning to `O=C(NNC(=O)c1cccs1)c1ccc(Br)o1`, the outcome was inactive.

For `Cc1ccc(-c2nnc(-c3ccccc3)o2)cc1`, the compound was classed as inactive. `Cc1nc2ccc(OC(=O)c3ccccc3)cc2s1`: the compound was classed as inactive. Then `O=C(COC(=O)CCC(=O)c1ccc(F)cc1)Nc1ccc(F)cc1F`, with “inactive”; and `O=C(NNC(=O)c1ncc(Cl)c(Cl)c1Cl)c1ccc(F)cc1`, with “inactive”. For the compound `O=C1c2ccccc2CC1Sc1nnc(-c2ccncc2)o1` (stereo unspecified), the result was inactive. Regarding `CCOc1ccccc1NC(=O)COn1nnc2ccc(Cl)cc21`, the outcome was inactive. Take `O=C(Nc1ccc(Cl)cc1Cl)c1cccc(N2C(=O)C=CC2=O)c1`: the outcome was inactive. Take `C/C(=N\NC(=O)c1cccc(Cl)c1)C1C(=O)c2ccccc2C1=O`: the result was inactive.

In the case of `O=S(=O)(CCN1CCN(c2ccccn2)CC1)c1ccc(Cl)cc1Cl`, the call was inactive. Next, `CC(=O)c1ccc(-c2nnc(CCC(=O)N(C)Cc3cccc4cnccc34)o2)s1`: “inactive”. Take `O=C(COc1cccc2ccccc12)Nc1ccc(Cl)cc1C(=O)O`: the compound was classed as inactive. Regarding `CCOC(=O)c1csc(COc2ccccc2Cl)n1`, the call was inactive.

As for `N=c1oc2ccc(Cl)cc2cc1C(=O)NC1CCCCCC1`, the call was inactive. `O=C(Nc1nccs1)c1ccc(COc2ccc(Cl)cc2)o1`: the outcome was inactive. For the compound `CCOc1cccc2cc(C(=O)NC(C)c3ccccc3)c(=N)oc12` (stereo unspecified), the compound was classed as inactive.

As to `CCOC(=O)NC(=O)COC(=O)CCCSc1nc2ccccc2s1`, the call was inactive. Turning to `CCNC(=O)NC(=O)C(C)OC(=O)CCCSc1nc2ccccc2s1` (stereo unspecified), the compound was classed as inactive. Regarding `CCOC(=O)C(=O)Cc1nc2ccccc2s1`, the compound was classed as inactive. Next, `CC(C)CNc1nc(=S)nc(N(C)C)[nH]1`: “inactive”; `COc1ccc(S(=O)(=O)NCc2ccc3c(c2)cc(C)n3C)cc1`: “inactive”. Then `CC(NC(=O)OCc1ccccc1)c1ccccc1` (stereo unspecified), with “inactive”; and `CCOC(=O)c1c(-c2ccccc2)csc1NC(=O)CCN1CCOCC1`, with “inactive”; and `COc1ccc2cc(C(=O)NCc3ccccc3CN3CCCC3)ccc2c1`, with “inactive”.

With `CCCCn1nnc(NC(=O)COc2ccc(Cl)c(C)c2)n1`, the compound was called inactive. Turning to `O=c1c2c([N+](=O)[O-])cc([N+](=O)[O-])cc2nc2ccccn12`, the compound was called inactive.

Consider `COc1cc(Cl)cc(/C=N/NC(N)=O)c1O`, for which the compound was classed as inactive. For the compound `CCSc1nc(O)c(C2OC(=O)c3c2ccc(OC)c3OC)c(=O)n1-c1ccccc1` (stereo unspecified), the outcome was inactive. In the case of `NCCNc1ccc([N+](=O)[O-])c2cccnc12`, the result was inactive.

Consider `C/C(=N/NC(=O)c1ccco1)c1ccc(Br)s1`, for which the compound was called inactive. `C/C(=N\NC(=O)c1ccco1)c1cc(Cl)sc1Cl`: the result was inactive.

As for `Cc1cccnc1NC(=O)COc1ccc2oc3c(c2c1)CCCC3`, the outcome was inactive.

As to `CCOC(=O)N1CCN(c2cc(C)c([N+](=O)[O-])cc2F)CC1`, the call was inactive.

As to `Cc1ccc(NC(=O)c2noc(C(C)C)c2[N+](=O)[O-])cc1`, the compound was classed as inactive. Next, `O=c1ccn(-c2ccccc2)[nH]1`: “inactive”. `Cc1ccnc(-n2sc3ccccc3c2=O)n1`: the compound was called inactive. Next, `O=c1oc(-c2ccccc2[N+](=O)[O-])nc2ccccc12`: “inactive”. Then `COc1ccc(OCc2n[nH]c(=S)o2)cc1`, with “inactive”. As to `C=CC(=O)Oc1ccc(N2Cc3ccccc3C2=O)cc1`, the compound was called inactive. Take `CN1CCN(Cc2cc(C(C)(C)C)c(O)c(C(C)(C)C)c2)CC1`: the compound was called inactive. On to `CCCn1c(O)c(N=NC(=O)c2ccco2)c2ccccc21`, for which the result was inactive. Then `CCCN1C(=O)SC(CC(=O)Nc2ccccc2)C1=O` (stereo unspecified), with “inactive”.

As for `CCCCn1c(N)c(-c2nc3ccccc3o2)c2c([N+](=O)[O-])nn(CC)c(=O)c21`, the outcome was inactive. Next, `C/C(=N\NC(=O)c1ccccc1)c1nc2ccccc2n1C`: “inactive”. On to `Cc1cc(C)c(OCC(=O)Nc2nnc(-c3ccco3)o2)c(C)c1`, for which the call was inactive.

As to `Cc1cccc(CSc2nnc(-c3ccco3)o2)c1`, the compound was classed as inactive. With `CN(/N=C/c1ccc([N+](=O)[O-])o1)c1ccccc1`, the outcome was inactive. Then `CC1=CN2C(=N)/C(=C/c3ccc([N+](=O)[O-])o3)C(=O)N=C2S1`, with “inactive”; and `Cc1cc(C)n(-c2ccc(C(=O)OCC(=O)Nc3cc(Cl)ccc3[N+](=O)[O-])cc2)n1`, with “inactive”; and `COC(=O)C1=C(C)N(CC2CC2)C(=NCc2cccc(Cl)c2)N[C@H]1c1ccccc1`, with “inactive”.

As to `CCCC(C)C(=O)Nc1ccc(Cl)cn1` (stereo unspecified), the result was inactive. In the case of `CC(C(=O)OCC(=O)c1ccccc1)N1C(=O)C2C3CCC(C3)C2C1=O` (stereo unspecified), the result was inactive.

For the compound `CC(Cc1ccccc1Sc1ccccc1)N(C)C` (stereo unspecified), the outcome was inactive. `Cc1ccc(-c2ccc(/C=N/NC(=O)CN3CCCC3)o2)cc1Cl`: the compound was called inactive. In the case of `CN1CCN(/N=C/c2ccc(-c3ccc([N+](=O)[O-])cc3Cl)o2)CC1`, the compound was classed as inactive. In the case of `COc1ccccc1-n1c(=O)oc2ccc(Cl)cc2c1=O`, the compound was called inactive. Regarding `COc1ccc(Cl)cc1N=Cc1c(O)c2ccccc2oc1=O`, the call was inactive. Then `O=C(N/N=C\c1ccccc1OCc1ccccc1)c1ccco1`, with “inactive”; and `O=C(N[C@@H]1C[C@H]2CC[C@@H]1C2)c1ccco1`, with “inactive”; and `Cc1ccc(C(=O)NCCOc2cccc(C)c2)cc1`, with “inactive”. As for `O=C(NCc1ccccc1CN1CCCC1)c1cc2ccccc2o1`, the compound was called inactive. Take `CCCCNC(=O)N1CCc2ccccc2C1`: the compound was called inactive.

For the compound `O=C1CC(N2CCN(Cc3ccccc3)CC2)C(=O)N1CCc1ccccc1` (stereo unspecified), the call was inactive.

For the compound `CCN1CCN(C(=O)CN(Cc2ccccc2)S(C)(=O)=O)CC1`, the outcome was inactive. Next, `O=C(CCS(=O)(=O)Cc1ccccc1)Nc1ncc([N+](=O)[O-])s1`: “inactive”; `O=C(N/N=C/c1c(O)ccc2ccccc12)c1ccc(Br)o1`: “inactive”. For the compound `CCCCN(C)C(=O)c1cc2cc3ccc(OC)cc3nc2s1`, the call was inactive.

As for `CCCOC(=O)c1ccc(OC(=O)c2ccco2)cc1`, the call was inactive.

Take `O=C(CNC(=O)c1ccccc1F)OCc1csc(-c2ccccc2)n1`: the compound was called inactive. Take `O=C(NCC1CCCCC1)c1ccco1`: the result was inactive. For the compound `C/C(=N/NC(=O)c1cccc(C)c1)c1c(O)cc(C)oc1=O`, the outcome was inactive. As for `COc1cccc(NC(=O)c2ccc(-c3ccc([N+](=O)[O-])cc3)o2)c1`, the result was inactive.

As for `O=C(Nc1ncc([N+](=O)[O-])s1)c1cccs1`, the compound was called inactive. As to `O=C1/C(=C\c2ccco2)SC(=S)N1c1ccc(O)cc1`, the compound was classed as inactive. Turning to `Cc1ccccc1C(=O)NNc1ccc([N+](=O)[O-])cc1`, the result was inactive. In the case of `Cc1c(Cl)cccc1NC(=O)C1COc2ccccc2O1` (stereo unspecified), the compound was called inactive.

`O=C(NNC1=C(C(=O)C(F)(F)F)CCC1)c1ccccc1Cl`: the outcome was inactive. Then `O=C(c1cccc2cccc(O)c12)N1CCCCC1`, with “inactive”; and `O=C(COc1ccc2ccccc2c1)N1CCCC1`, with “inactive”. For the compound `Cc1ccc(C(=O)N/N=C/c2cccc3ccccc23)cn1`, the outcome was inactive. With `CCN(CC)CCSc1nnc2c3cc(C)ccc3n(Cc3ccccc3)c2n1`, the result was inactive. As for `Cc1ccc(NC(=O)C2CC2c2ccccc2)cc1` (stereo unspecified), the compound was classed as inactive. As to `Cc1nnc(SCCC(=O)Nc2ccc(Cl)cc2)o1`, the outcome was inactive. In the case of `O=C(CCSc1nnc(-c2ccncc2)o1)Nc1cccc(Cl)c1`, the call was inactive. For the compound `N#Cc1ccc(CSc2nnc(-c3cccnc3)o2)cc1`, the call was inactive. Consider `CCOC(=O)CN1NC2(CCC(C)CC2)NC1=S` (stereo unspecified), for which the result was inactive. Take `O=[N+]([O-])c1ccc2nc(SCc3cn4cc(Cl)ccc4n3)[nH]c2c1`: the call was inactive. Then `O=c1c2cc(Cl)ccc2nc(-c2ccccc2Cl)n1O`, with “inactive”; and `Cc1nc2ccc(Cl)cc2nc(C)/c1=N\O`, with “inactive”. For `O=c1c2c([N+](=O)[O-])cc([N+](=O)[O-])cc2sn1-c1ccc(Br)cc1`, the compound was called inactive. Regarding `O=C(NNc1nc2ccccc2s1)c1ccc(F)cc1`, the compound was called inactive. Turning to `CC(C)CCC1=NN(C(=O)c2ccco2)C(O)(C(F)(F)F)C1` (stereo unspecified), the compound was called inactive. Take `CCOC(=O)C1(CC2CCCCO2)CCN(Cc2nccn2-c2ccc(OC)cc2)CC1` (stereo unspecified): the compound was classed as inactive. Next, `NNC(=O)COc1cccc(Oc2ccccc2)c1`: “inactive”; `CCCCNS(=O)(=O)c1ccc(OCC(=O)OC)cc1`: “inactive”. Turning to `C=CCOC(=O)c1ccc(-n2cnc(C)n2)nc1`, the result was inactive. Next, `COC(=O)c1ccc(OCC(=O)c2cccc(OC)c2)cc1`: “inactive”; `CCn1cc(/C=N\NC(=O)c2ccc(F)cc2)cn1`: “inactive”. With `O=C(c1cc(F)ccc1F)C1CCCN(Cc2ccc3nonc3c2)C1` (stereo unspecified), the outcome was inactive. Consider `Cc1ccc(NC(=S)C2=C(O)c3sccc3N(C)S2(=O)=O)cc1`, for which the call was inactive. Consider `COc1ccc(CC(=O)Nc2nccs2)cc1OC`, for which the outcome was inactive. Turning to `N#Cc1ccsc1NC(=O)c1ccc(Cl)c([N+](=O)[O-])c1`, the compound was called inactive.

For the compound `O=C(Nc1sc2c(c1C(=O)O)CCCCC2)c1ccccc1F`, the result was inactive.
